# From article PMC4336329 (PLoS ONE, 2015)
# Among all 310,000 compounds or so, about 14,000 (4.5%) showed an effect of 50% or more. The effect is printed as a negative number. This excerpt belongs to a sample that is enriched for strong results.
# Biological target: human ether-à-go-go-related gene (hERG) potassium channel (human, UniProt Q12809)
# Experiment: primary screen, population patch clamp on CHO cells stably expressing hERG; higher = less effect of the substance
# 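Note: peak tail current of the secondary pulse compared with the same well before compound.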
# Sequence of human ether-à-go-go-related gene (hERG) potassium channel (Q12809 whole entry, looked up): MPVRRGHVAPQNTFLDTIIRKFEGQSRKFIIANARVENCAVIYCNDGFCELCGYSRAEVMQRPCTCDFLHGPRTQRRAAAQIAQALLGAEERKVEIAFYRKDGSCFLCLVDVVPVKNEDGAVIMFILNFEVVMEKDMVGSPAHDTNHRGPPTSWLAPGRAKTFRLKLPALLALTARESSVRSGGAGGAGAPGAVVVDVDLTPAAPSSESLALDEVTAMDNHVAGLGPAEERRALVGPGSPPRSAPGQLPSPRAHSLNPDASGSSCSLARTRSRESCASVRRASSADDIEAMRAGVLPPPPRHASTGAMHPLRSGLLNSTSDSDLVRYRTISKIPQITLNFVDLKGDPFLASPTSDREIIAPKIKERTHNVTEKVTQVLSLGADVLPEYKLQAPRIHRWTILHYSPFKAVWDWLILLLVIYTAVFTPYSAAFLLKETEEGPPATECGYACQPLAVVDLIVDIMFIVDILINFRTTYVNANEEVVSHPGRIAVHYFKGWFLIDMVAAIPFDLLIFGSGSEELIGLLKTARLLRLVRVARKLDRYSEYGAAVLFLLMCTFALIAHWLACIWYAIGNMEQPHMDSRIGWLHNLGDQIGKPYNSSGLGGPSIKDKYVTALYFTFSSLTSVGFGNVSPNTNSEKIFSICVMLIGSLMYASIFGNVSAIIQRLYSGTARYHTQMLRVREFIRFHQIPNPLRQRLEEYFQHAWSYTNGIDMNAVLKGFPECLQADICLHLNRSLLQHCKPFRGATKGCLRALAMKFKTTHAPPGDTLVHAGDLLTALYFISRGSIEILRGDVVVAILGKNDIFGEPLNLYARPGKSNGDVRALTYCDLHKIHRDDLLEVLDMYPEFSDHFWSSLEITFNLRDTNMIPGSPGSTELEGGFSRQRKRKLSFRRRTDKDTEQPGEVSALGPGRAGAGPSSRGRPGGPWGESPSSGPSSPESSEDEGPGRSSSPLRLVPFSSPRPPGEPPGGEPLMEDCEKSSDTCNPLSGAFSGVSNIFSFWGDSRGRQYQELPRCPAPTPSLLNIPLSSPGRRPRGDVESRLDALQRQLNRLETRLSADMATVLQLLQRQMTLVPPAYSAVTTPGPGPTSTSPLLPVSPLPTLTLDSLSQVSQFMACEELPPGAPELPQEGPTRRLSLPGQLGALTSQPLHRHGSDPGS
row,Compound,"hERG current change (%, negative = inhibition) at 10uM [%]"
1,O=C(COC(=O)c1cc([N+](=O)[O-])ccc1N1CCOCC1)c1ccc(Br)cc1,-44.6
2,COc1cccc(CNC(=O)CCC2CCCN(Cc3cc(Cl)ccc3O)C2)c1 (stereo not shown),-60.6
3,COCCc1ncc(CN2CCCC(C(=O)Nc3cccc(-c4cccc(C)c4)c3)C2)cn1 (stereo not shown),-56.6
4,S=C1NC2(CCCCC2)Cc2ccccc21,12.4
5,COc1ccc(-c2csc(COC(=O)C(C)(C)C)n2)cc1,18
6,COC(=O)CSc1[nH]c2ccc(Br)cc2c1[N+](=O)[O-],16.7
7,COc1ccc(CC(=O)Nc2cc(C)ccc2O)cc1OC,4.22
8,CN=C1c2cc3c(Br)c(OC)ccc3n2CCN1C.Cl,-66.9
9,CCN1CCN(S(=O)(=O)c2ccc(Cl)c(C(=O)Nc3ccccc3N3CCCCC3)c2)CC1,12.8
10,O=C(NCCO)/C(=C/c1cccc([N+](=O)[O-])c1)NC(=O)c1ccco1,26.5
11,CC(C)(C)NCc1ccccc1OCc1cccs1.Cl,6.17
12,COc1cc(Cl)c([C@@H]2C[C@H]3CN(c4ccccc4)C(=O)[C@]34CCCN24)cc1OC,-70.9
13,CCCCC1CC(C)(C(=O)CSc2nc3ccccc3s2)OC1=O (stereo not shown),-0.178
14,Cc1ccc(S(=O)(=O)Nc2c(NC3CCCCC3)c3ccccc3oc2=O)cc1C,2.53
15,CC(=O)c1ccc(OCC(O)CN2CCN(c3ccc(F)cc3)CC2)cc1.Cl (stereo not shown),-67.4
16,Cc1ccc(Cl)cc1NS(=O)(=O)c1ccc2oc(=O)ccc2c1,-25.7
17,COc1ccc(N2C(=O)CCC2=O)c(OC)c1,20.7
18,O=C(COC(=O)c1cc([N+](=O)[O-])ccc1N1CCOCC1)c1ccccc1Cl,-2.75
19,CCN(CC)CCCN=C(C)c1c(O)n(C2CCCCC2)c(=O)[nH]c1=O,-48.7
20,Cc1c(Nc2nc(C(F)(F)F)nc3ccccc23)c(=O)n(-c2ccccc2)n1C,-1.37
21,O=C1Nc2ccc(Br)cc2/C1=C/C(=O)c1ccc2c(c1)OCO2,9.53
22,Cc1ccc(CN2CCC(n3nccc3NC(=O)CCCc3ccccc3)CC2)o1,-20.5
23,O=C(COC(=O)c1ccccc1C(=O)N1CCN(c2ccccc2)CC1)NCc1ccccc1,-58

row,Compound,"hERG current change (%, negative = inhibition) at 10uM [%]"
1,CCOC(=O)c1ccc(COC(=O)CCc2nc(-c3ccccc3)c(-c3ccccc3)o2)cc1,1.13
2,CN(CC(=O)Nc1ccccc1Cl)C(=O)COC(=O)c1ccc(S(=O)(=O)C(F)F)cc1,-69.9
3,O=C(C[n+]1cc(-c2ccc(F)cc2)n2c1CCC2)OCc1ccccc1.[Br-],-11.9
4,CCOc1ccc(NC(=O)CSc2ccc(-c3cccnc3)nn2)cc1,-5.55
5,COc1ccc2c(=O)cc(-c3cccnc3)oc2c1OC,8.9
6,Cc1ccc(S(=O)(=O)N2CCN(c3nccnc3C#N)CC2)cc1,-54.8
7,Cc1ccc(C(=O)Nc2cccc(S(=O)(=O)N3CCCC3)c2)o1,-9.98
8,Cc1ccc(NC(=O)CCNS(=O)(=O)c2ccc3[nH]c(=O)oc3c2)cc1C,9.43
9,COc1ccc(CN2CCCC(C(=O)Nc3cccc(-n4cccn4)c3)C2)c(F)c1 (stereo not shown),-30.3
10,Cc1ccccc1OCC(=O)OCn1nnc2ccccc2c1=O,19.6
11,O=C(Cc1ccc(Cl)cc1)Nc1ccc(CN2CCCCC2)cc1,-64.9
12,COc1ccc(C(=O)NC2CC2)cc1OC1CCN(Cc2ccc(F)cc2Cl)CC1,-70.9
13,CCCn1cc(CN2CCCC(CNC(=O)c3ccc(F)cc3)C2)c(C)n1 (stereo not shown),-25.5
14,O=C(COc1ccc2ccccc2c1)Nc1ccc2c3c(cccc13)CC2,3.91
15,O=C(CSc1ccc2nnc(-c3ccccn3)n2n1)Nc1ccc(F)cc1F,-30.4
16,COc1cccc(CNC(=O)C23CN(Cc4ccccc4)CC2C(c2ccc([N+](=O)[O-])cc2)=NO3)c1 (stereo not shown),-52.1
17,CCc1cc(=O)oc2cc(C)cc(OC(C)C(=O)NCC(O)c3ccccc3)c12 (stereo not shown),4.7
18,CCOC(=O)N1CCN(S(=O)(=O)c2ccc(Br)s2)CC1,-9.22
19,CN1C(C(=O)NCc2cccc(C(F)(F)F)c2)CC2Cn3c(nc4cc5ccccc5cc43)C21 (stereo not shown),-63.1
20,Cc1c(/C=N/NC(=O)c2ccc(Br)o2)cnn1C,21
21,COc1cccc(CNC(=O)CCC2CCCN(C(=O)Cc3ccccc3F)C2)c1 (stereo not shown),-7.61
22,CCOc1ccc(NC(=O)CCN2C(=O)CSc3ccccc32)cc1,-25.3
23,CC(=O)Nc1ccc(CN(C)CC2CCCN(CCc3cccc(C(F)(F)F)c3)C2)cc1 (stereo not shown),-68.4

row,Compound,"hERG current change (%, negative = inhibition) at 10uM [%]"
1,COc1ccc2sc(N(CCCN(C)C)C(=O)c3ccc(S(=O)(=O)N4CCCC4)cc3)nc2c1.Cl,-43.9
2,CCc1ccccc1NC(=O)CC(NCc1ccccc1)C(=O)O (stereo not shown),22.5
3,Nc1ncnc(Nc2cccc(C(F)(F)F)c2)n1,-5.45
4,Cc1ccc2cc(CN(C)S(C)(=O)=O)c(=O)[nH]c2c1,26.9
5,Cc1ccc(-c2noc(CCC(=O)NCCN3CCOCC3)n2)cc1,4.65
6,COc1ccc(/C=N/NC(=O)c2cccc(OC(F)(F)C(F)F)c2)c(OC)c1OC,-3.77
7,CN1CC(C(=O)c2cccs2)C(c2ccc(Cl)cc2)C1 (stereo not shown),-49.2
8,Br.COCCn1c(-c2ccccc2)csc1=Nc1cccnc1,-68.3
9,CC(C)C(NC(=O)C1CCC(C(C)(C)C)CC1)C(=O)NCCc1ccc(S(N)(=O)=O)cc1 (stereo not shown),14.1
10,COc1ccc(/C=C/C(=O)Nc2ccccc2C(=O)NCC(c2ccc(OC)cc2)N(C)C)cc1 (stereo not shown),-49.6
11,COc1ccc(C(=S)N2CCN(c3cccc(Cl)c3)CC2)c(OC)c1,3.25
12,COc1cc(NC(=O)Nc2ccccc2OC)c(OC)cc1NC(=O)CN1CCCCC1,1.04
13,O=C(NC1CCCC1)C1CC(=O)N(CCc2ccccc2)C1 (stereo not shown),9.66
14,CCCCc1cc(=O)oc2cc(OCC(=O)NCC3CCC(C(=O)O)CC3)ccc12 (stereo not shown),18
15,COc1ccc(OC)c(-n2c(=S)[nH]c3cc(C(=O)N4CCC(C(N)=O)CC4)ccc3c2=O)c1,-2.14
16,O=C(COC(=O)c1ccc(Br)o1)Nc1cccc(S(=O)(=O)N2CCCCCC2)c1,-14.9
17,O=C(NCc1cccs1)c1cc2c(s1)-c1ccccc1OC2,1.42
18,Cc1cc(NC(=O)CCC(=O)N(Cc2ccccc2)C(C(=O)NC2CCCC2)c2ccco2)no1 (stereo not shown),-21.8
19,CSc1ccccc1OCc1cc(C(=O)N2CCSCC2)no1,0.366
20,CNC(=O)CSc1nc2nn(-c3ccccc3)c(=O)c-2c2n1CCCCC2,-37.2
21,O=C(CSc1nc2ccccc2c(=O)n1CCCC(=O)N1CCCC1)NCc1ccco1,-62.4
22,COc1ccc(C2=NNC(c3ccco3)=Nc3ccc(F)cc32)cc1,-10.8
23,Oc1ccc(/C=N/Nc2nccnc2Cl)c(O)c1,0.455

row,Compound,"hERG current change (%, negative = inhibition) at 10uM [%]"
1,CCOc1ccccc1C(=O)N1CCC(C(=O)c2ccc(F)cc2)CC1,-25.2
2,NS(=O)(=O)c1cc2c(cc1Cl)NC(C(Cl)Cl)NS2(=O)=O (stereo not shown),20.2
3,CCOC(=O)C(CC(=O)Nc1nc(C(C)=O)c(C)s1)C(C)c1ccccc1 (stereo not shown),2.61
4,Fc1ccccc1Nc1ncnc2c1nnn2Cc1ccccc1,-20
5,COc1cccc(-c2nc(CS(=O)CC(=O)NCc3ccccc3)c(C)o2)c1 (stereo not shown),-6.07
6,COc1ccccc1N1CCN(CCOc2c(OC)cccc2OC)CC1.Cl,-34.6
7,Cc1ccc(CN2CCN(CC(=O)N=Nc3c(O)[nH]c4ccccc34)CC2)cc1,-73.5
8,CCCCCCCCCC[N+](C)(C)CC/C=C1/c2ccccc2Sc2ccc(Cl)cc21.[Br-],-76.6
9,COCCCNC(=O)CC(NS(=O)(=O)c1ccc(F)cc1)c1ccc(OC)cc1 (stereo not shown),-1.73
10,COc1ccc(CN2CCN(CCSc3ccc(C)cc3)CC2)c(OC)c1OC.O=C(O)C(=O)O,-58.5
11,Cc1ccnn1CC(=O)N/N=C/c1ccc2c(c1)OCO2,-7.72
12,Cc1nc2ccccc2c(=O)n1-c1cc(F)ccc1F,8.31
13,CCN1CCc2c(C#N)c(NCc3ccccc3)nc(N(CC)CC)c2C1,-68.5
14,CC(C)(C)n1nnnc1C(c1cccnc1)N1CCN(c2ccccc2)CC1 (stereo not shown),-8.19
15,COc1cccc(NC(=O)COC(=O)CC(NC(N)=O)c2ccc(Cl)cc2)c1 (stereo not shown),-2.18
16,COc1cc(CNC(C)c2ccccc2)c(Br)cc1OCC(N)=O (stereo not shown),-17.2
17,CCNC(=O)c1sc2cc(C)ccc2c1Cl,-3.25
18,CC1(C)O[C@@H]1COc1c2ccoc2cc2oc(=O)ccc12,-19.4
19,COc1ccc(-n2cc(-c3ccc(OC)c(OC)c3)[nH]c2=S)cc1,6.1
20,CCCN(CCC)C(=O)CCSCCC(=O)N(CCC)CCC,14.5
21,CC[C@H](C)[C@H](NC(N)=O)C(=O)NCCc1ccc(OC)c(OC)c1,20.1
22,COC(=O)NNC(=O)c1ccccc1C,-11.7
